Data as given in PubChem BioAssay AID651742 (Broad Institute, 2012).
About 780 (14%) of roughly 5,600 compounds were called active. About 3% were inconclusive and are not listed.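 Rule for the calls: active = mean signal decrease across replicates above about 35% based on untreated-well scatter, with enough replicates individually passing (limit read from the data); inconclusive = no rule stated though some were filed; inactive = the rest.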 Not all results are given here.

Experiment: NIH3T3 cell viability loss – cherry-pick, single point, cytotoxicity control for T. cruzi proliferation inhibitor project, confirmation (AID 651742);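 note: 0% = median of neutral control wells and 100% = median of positive control wells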
Settings: NIH/3T3 viability, CellTiter-Glo ATP luminescence, 90 h; at 8.35 µM; stronger effect = higher value

| Compound | cytotoxicity (signal decrease) |
| --- | --- |
| C[C@H]1CCCCO[C@@H](CN(C)C(=O)NC2CCCCC2)[C@@H](C)CN([C@@H](C)CO)C(=O)c2cc(NS(=O)(=O)c3ccc(Cl)cc3)ccc2O1 | -16.4% (inactive) |
| CCCNC(=O)N1[C@@H]2c3cccc(=O)n3C[C@H]1[C@H](CO)[C@H]2C(=O)NCC(F)(F)F | 19.4% (inactive) |
| C[C@@H]1CCCCO[C@@H](CN(C)CC2CC2)[C@H](C)CN([C@H](C)CO)C(=O)c2cc(NC(=O)C3CCCCC3)ccc2O1 | -17.8% (inactive) |
| O=C(Nc1cc(F)ccc1F)N1CCCCN2[C@H](CO)[C@@H](c3ccc(-c4cncnc4)cc3)[C@H]2C1 | 15% (inactive) |
| Cc1noc(C)c1S(=O)(=O)Nc1ccc2c(c1)C(=O)N([C@@H](C)CO)C[C@H](C)[C@@H](CN(C)C(=O)Nc1cccc3ccccc13)OCCCC[C@H](C)O2 | 7.99% (inactive) |
| O=C(C[C@H]1CC[C@@H]2[C@H](COC[C@H](O)CN2Cc2ccc(Oc3ccccc3)cc2)O1)N1CCN(c2ccccc2)CC1 | -0.257% (inactive) |
| O=C(Nc1ccc(-c2ccccc2)cc1)[C@H]1[C@H](CO)[C@H]2Cn3c(cccc3=O)[C@H]2N1CC1CC1 | 8.32% (inactive) |
| N#C[C@@H]1[C@@H](c2ccc(/C=C/c3ccccc3)cc2)[C@@H](CO)N1C(=O)C1CC1 | 23.9% (inactive) |
| C[C@H]1CN([C@@H](C)CO)C(=O)c2ccccc2-c2ccccc2CO[C@@H]1CN(C)S(=O)(=O)c1ccc(C(F)(F)F)cc1 | 38.8% (active) |
| CCC(=O)N1CC[C@@H]2[C@@H](CO)N(C)c3ccc(-c4cccc(OC)c4)cc3[C@@H]21 | -4.46% (inactive) |
| Cc1ccc(-c2ccc3c(c2)O[C@H](CN(C)C)[C@@H](C)CN([C@H](C)CO)S3(=O)=O)cc1 | -0.56% (inactive) |
| Cc1ccc(S(=O)(=O)N(C)C[C@H]2OCCCC[C@H](C)Oc3ccc(NC(=O)Cc4ccccc4)cc3C(=O)N([C@@H](C)CO)C[C@@H]2C)cc1 | -1.37% (inactive) |
| COc1ccc(-c2ccc3c(c2)[C@@H]2[C@@H](CCN2C(=O)Cc2ccccn2)[C@H](CO)N3C)cc1 | 3.57% (inactive) |
| O=C(C1CC1)N1CCCCN2[C@H](CO)[C@H](c3ccc(-c4cccc(F)c4)cc3)[C@H]2C1 | 2.61% (inactive) |
| O=C(c1ccccn1)N1CC[C@@H]2[C@H]1c1cc(-c3ccccc3)ccc1N[C@@H]2CO | 3.39% (inactive) |
| OC[C@@H]1Nc2ccc(-c3cccc(F)c3)cc2[C@H]2[C@@H]1CCN2Cc1ccncc1 | 9.48% (inactive) |
| O=C(C1CCCC1)N1CCCCN2[C@@H](CO)[C@H](c3ccc(-c4cccc(F)c4)cc3)[C@@H]2C1 | 25.5% (inactive) |
| O=S(=O)(Cc1ccccc1)N1CCCCN2[C@@H](CO)[C@@H](c3ccc(-c4ccc(F)cc4)cc3)[C@@H]2C1 | 68.5% (active) |
| COc1ccc(NC(=O)N2CC[C@@H]3[C@@H](CO)N(C)c4ccc(-c5cccc(F)c5)cc4[C@@H]32)cc1 | 1.1% (inactive) |

| Compound | cytotoxicity (signal decrease) |
| --- | --- |
| CC(C)(C)[S@@](=O)N1Cc2cc(C(=O)NCc3ccc4c(c3)OCO4)nc(-c3cccc(-c4ccccc4)c3)c2[C@H]1CCO | 24% (inactive) |
| C[C@@H]1CN([C@@H](C)CO)C(=O)c2cc(C#CC3CCCCC3)cnc2O[C@H]1CN(C)S(=O)(=O)c1ccccc1 | 17.3% (inactive) |
| Cc1ccc(S(=O)(=O)Nc2ccc3c(c2)C(=O)N([C@@H](C)CO)C[C@@H](C)[C@H](CN(C)C(=O)Nc2cccc4ccccc24)OCCCC[C@H](C)O3)cc1 | -10.9% (inactive) |
| Cc1ccc(S(=O)(=O)N(C)C[C@@H]2Oc3ncc(-c4cc5ccccc5o4)cc3C(=O)N([C@H](C)CO)C[C@@H]2C)cc1 | 38.6% (active) |
| C[C@H](O)C#Cc1ccc([C@H]2[C@H]3CN(S(=O)(=O)Cc4ccccc4)CCCCN3[C@H]2CO)cc1 | 10.3% (inactive) |
| C[C@H](CO)N1C[C@H](C)[C@H](CN(C)S(=O)(=O)c2ccccc2)Oc2ncc(-c3cccc(C(F)(F)F)c3)cc2C1=O | 33.1% (inactive) |
| CN1C(=O)c2cc(NC(=O)Nc3ccccc3F)ccc2OC[C@H]2O[C@H](CC(=O)NCc3ccc(-c4ccccc4)cc3)CC[C@H]21 | 8.3% (inactive) |
| CC(C)CC#Cc1ccc2c(c1)O[C@H](CN(C)S(=O)(=O)c1cccc(F)c1)[C@@H](C)CN([C@@H](C)CO)S2(=O)=O | 14.5% (inactive) |
| CC(C)CC#Cc1cnc2c(c1)C(=O)N([C@@H](C)CO)C[C@@H](C)[C@H](CN(C)C(=O)Cc1ccncc1)O2 | -12% (inactive) |
| C[C@@H]1CN([C@H](C)CO)C(=O)c2cccc(NC(=O)c3ccc(-c4nccs4)cc3)c2O[C@@H]1CN(C)C(=O)Nc1ccc(C(F)(F)F)cc1 | 26% (inactive) |
| COc1ccc(C#Cc2ccc([C@@H]3[C@@H](CO)N4CCCCN(C(=O)c5ccncc5)C[C@@H]34)cc2)cc1 | 22.3% (inactive) |
| COc1ccc(S(=O)(=O)N2CCCCN3[C@H](CO)[C@@H](c4ccc(C#CC(C)C)cc4)[C@H]3C2)cc1 | 27.6% (inactive) |
| COc1ccc(S(=O)(=O)Nc2ccc3c(c2)C(=O)N([C@H](C)CO)C[C@@H](C)[C@@H](CN(C)CC2CCCCC2)OCCCC[C@@H](C)O3)cc1 | 33.5% (inactive) |
| COc1ccc(NC(=O)Nc2ccc3c(c2)C(=O)N([C@H](C)CO)C[C@H](C)[C@H](CN(C)S(=O)(=O)c2ccc(Cl)cc2)OCCCC[C@H](C)O3)cc1 | -12.7% (inactive) |
| COc1ccccc1-c1ccc2c(c1)O[C@@H](CN(C)C)[C@H](C)CN([C@H](C)CO)S2(=O)=O | -9.91% (inactive) |
| C[C@H](CO)N1C[C@H](C)[C@@H](CN(C)Cc2ccc(-c3ccccc3)cc2)Oc2ccc(NC(=O)CCC(F)(F)F)cc2CC1=O | 32.2% (inactive) |
| C[C@H](CO)N1C[C@H](C)[C@@H](CN(C)S(=O)(=O)c2ccc(F)cc2)Oc2cc(C3=CCCC3)ccc2S1(=O)=O | 50.5% (active) |
| Cc1ccccc1-c1ccc([C@H]2[C@H]3CN(S(=O)(=O)c4ccc(F)cc4)CCCCN3[C@H]2CO)cc1 | 12% (inactive) |
| C[C@@H]1CN([C@@H](C)CO)C(=O)c2cc(NC(=O)Cc3ccccc3)ccc2O[C@@H]1CN(C)Cc1ccc(Oc2ccccc2)cc1 | 27.9% (inactive) |

| Compound | cytotoxicity (signal decrease) |
| --- | --- |
| C[C@@H]1CN([C@@H](C)CO)S(=O)(=O)c2ccc(-c3ccncc3)cc2O[C@@H]1CN(C)C(=O)Nc1ccc(F)cc1 | -4.35% (inactive) |
| CNC[C@@H]1Oc2cc(C#CCC3CCCC3)ccc2S(=O)(=O)N([C@H](C)CO)C[C@H]1C | -4.17% (inactive) |
| C[C@H](CO)N1C[C@H](C)[C@H](CN(C)C(=O)C2CCCCC2)Oc2ncc(C#Cc3cccc(F)c3)cc2C1=O | 25.3% (inactive) |
| C[C@H]1CN([C@@H](C)CO)S(=O)(=O)c2ccc(C3=CCCC3)cc2O[C@@H]1CN(C)Cc1ccccc1 | 42.4% (active) |
| C[C@@H]1CN([C@@H](C)CO)S(=O)(=O)c2ccc(C#Cc3ccccc3)cc2O[C@@H]1CN(C)C(=O)Nc1ccccc1 | 11.7% (inactive) |
| COc1ccc(NC(=O)N(C)C[C@H]2OCCCC[C@H](C)Oc3ccc(NC(=O)Nc4ccc(C(F)(F)F)cc4)cc3C(=O)N([C@@H](C)CO)C[C@@H]2C)cc1 | -11.5% (inactive) |
| C[C@@H]1CN([C@H](C)CO)C(=O)c2cc(NS(=O)(=O)c3cccs3)ccc2O[C@@H](C)CCCCO[C@@H]1CN(C)S(=O)(=O)c1ccc(Cl)cc1 | -7.98% (inactive) |
| C[C@H](CO)N1C[C@H](C)[C@@H](CN(C)C(=O)C2CCCCC2)Oc2cc(-c3ccccc3)ccc2S1(=O)=O | 26.2% (inactive) |
| CC(C)CC#Cc1ccc2c(c1)O[C@H](CN(C)C(=O)C1CC1)[C@@H](C)CN([C@@H](C)CO)S2(=O)=O | 22.1% (inactive) |
| CC(C)NC(=O)Nc1ccc2c(c1)C(=O)N([C@@H](C)CO)C[C@H](C)[C@H](CN(C)S(=O)(=O)c1ccc(Cl)cc1)OCCCC[C@H](C)O2 | -22.1% (inactive) |
| COc1ccc(-c2ccc([C@H]3[C@H]4CN(C(=O)c5ccc6c(c5)OCO6)CCCCN4[C@H]3CO)cc2)cc1 | 44.1% (active) |
| COc1ccccc1NC(=O)N1CCCCN2[C@H](C1)[C@H](c1ccc(-c3ccccc3)cc1)[C@@H]2CO | 33.3% (inactive) |
| C[C@H](CO)N1C[C@H](C)[C@H](CN(C)Cc2ccc(-c3ccccc3)cc2)Oc2ccc(NC(=O)Nc3ccc(F)cc3)cc2CC1=O | 43.5% (active) |
| C[C@@H]1CN([C@H](C)CO)C(=O)c2cc(-c3cncnc3)cnc2O[C@H]1CN(C)C(=O)Nc1ccc2c(c1)OCO2 | -12.9% (inactive) |
| C[C@@H]1CCCCO[C@H](CN(C)Cc2ccc(C(F)(F)F)cc2)[C@H](C)CN([C@H](C)CO)C(=O)c2cc(NC(=O)Nc3ccc(F)cc3)ccc2O1 | -14.3% (inactive) |
| CC(C)C#Cc1ccc([C@H]2[C@H](CO)N3CCCCN(C(=O)NC(C)C)C[C@@H]23)cc1 | 13.1% (inactive) |
| O=C(C1CCC1)N1CCCCN2[C@H](CO)[C@H](c3ccc(-c4ccncc4)cc3)[C@@H]2C1 | -4.89% (inactive) |
| CC(=O)N(C)C[C@H]1Oc2cc(C#CCN(C)C)ccc2S(=O)(=O)N([C@@H](C)CO)C[C@@H]1C | 4.99% (inactive) |
